Laboratory results from PubChem BioAssay AID1159580 (chemical genetic matrix, 2015).
“And” between values parts separate entries of the source, which are not always exact repeats. Equal entries are not always repeated. Hit rate of the full screen: of about 5,500 compounds, about 2,000 (36%) were called active. Roughly 18% stayed inconclusive and do not appear here. Rule as the data show it: active = normalized growth mostly below about 0.91 (no sharp cut-off); inconclusive = no clear call, values can overlap the other calls; inactive = mostly above about 0.92. This is one part of the list.

Experiment: chemical genetic growth profiling, strain panel (AID 1159580);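 also: tested at 20 µM; growth read once vehicle control cultures reached saturation at 30 °C; 1 = growth at the plate median or of vehicle wells; lower values mean less growth of the strain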
Conditions: growth OD

Measured: normalized growth

Nc1ccc(S(=O)(=O)Nc2ccnn2-c2ccccc2)cc1
inactive: S. cerevisiae deletion strains, locus YJR075W, strain HOC1, active compounds read low 1.02 and 1.03 | S. cerevisiae deletion strains, locus YKL009W, strain mrt4, active compounds read low 0.976 | S. cerevisiae deletion strains, locus YKL068W, active compounds read low 1 | S. cerevisiae deletion strains, locus YKL085W, strain MDH1 (second series), active compounds read low 0.999 | S. cerevisiae deletion strains, locus YKL085W, strain MDH1, active compounds read low 0.999 | S. cerevisiae deletion strains, locus YKL160W, strain elf1, active compounds read low 0.989 | S. cerevisiae deletion strains, locus YKL190W, strain CNB1, active compounds read low 1.01 | S. cerevisiae deletion strains, locus YKR001C, strain vps1, active compounds read low 0.992 | S. cerevisiae deletion strains, locus YKR026C, strain gcn3, active compounds read low 0.965 | S. cerevisiae deletion strains, locus YKR091W, strain srl3, active compounds read low 0.997 | S. cerevisiae deletion strains, locus YLL001W, strain dnm1, active compounds read low 0.979 | S. cerevisiae deletion strains, locus YLL026W, active compounds read low 0.997 | S. cerevisiae deletion strains, locus YLL041C, strain sdh2, active compounds read low 0.986 | S. cerevisiae deletion strains, locus YLR027C, strain aat2, active compounds read low 0.985 | S. cerevisiae deletion strains, locus YLR039C, strain RIC1, active compounds read low 0.982 | S. cerevisiae deletion strains, locus YLR058C, strain SHM2, active compounds read low 1.01 | S. cerevisiae deletion strains, locus YLR102C, strain apc9, active compounds read low 0.99 | S. cerevisiae deletion strains, locus YLR113W, strain HOG1, active compounds read low 0.998 | S. cerevisiae deletion strains, locus YLR221C, strain rsa3, active compounds read low 0.986 | S. cerevisiae deletion strains, locus YLR258W, strain gsy2, active compounds read low 0.998 | S. cerevisiae deletion strains, locus YLR262C, strain YPT6 (second series), active compounds read low 0.885 | S. cerevisiae deletion strains, locus YLR262C, strain YPT6, active compounds read low 0.993 | S. cerevisiae deletion strains, locus YLR268W, strain sec22, active compounds read low 0.998 | S. cerevisiae deletion strains, locus YLR320W, strain mms22, active compounds read low 1.03 | S. cerevisiae deletion strains, locus YLR330W, strain CHS5, active compounds read low 1 | S. cerevisiae deletion strains, locus YLR342W, strain FKS1 (second series), active compounds read low 0.983 | S. cerevisiae deletion strains, locus YLR342W, strain FKS1, active compounds read low 1.01 | S. cerevisiae deletion strains, locus YLR357W, strain rsc2, active compounds read low 1 | S. cerevisiae deletion strains, locus YLR370C, strain arc18, active compounds read low 1.01 | S. cerevisiae deletion strains, locus YLR371W, strain rom2, active compounds read low 0.99 | S. cerevisiae deletion strains, locus YLR384C, strain iki3, active compounds read low 0.977 | S. cerevisiae deletion strains, locus YLR418C, strain cdc73, active compounds read low 1.01 | S. cerevisiae deletion strains, locus YML016C, strain PPZ1, active compounds read low 1.01 | S. cerevisiae deletion strains, locus YML032C, strain rad52, active compounds read low 0.996 | S. cerevisiae deletion strains, locus YML120C, strain ndi1, active compounds read low 0.99 | S. cerevisiae deletion strains, locus YML124C, strain tub3, active compounds read low 1 | S. cerevisiae deletion strains, locus YMR058W, strain fet3, active compounds read low 0.986 | S. cerevisiae deletion strains, locus YMR078C, strain ctf18, active compounds read low 0.998 | S. cerevisiae deletion strains, locus YMR125W, strain sto1, active compounds read low 0.954 | S. cerevisiae deletion strains, locus YMR129W, active compounds read low 0.988 | S. cerevisiae deletion strains, locus YMR205C, strain PFK2, active compounds read low 1.05 | S. cerevisiae deletion strains, locus YMR223W, strain ubp8, active compounds read low 0.991 | S. cerevisiae deletion strains, locus YMR231W, strain pep5, active compounds read low 0.997 | S. cerevisiae deletion strains, locus YMR263W, strain SAP30, active compounds read low 1.03 | S. cerevisiae deletion strains, locus YMR307W, strain GAS1, active compounds read low 0.943 and 0.968 | S. cerevisiae deletion strains, locus YNL067W, strain RPL9B, active compounds read low 1.02 | S. cerevisiae deletion strains, locus YNL071W, strain lat1, active compounds read low 0.993 | S. cerevisiae deletion strains, locus YNL128W, strain TEP1, active compounds read low 0.995 | S. cerevisiae deletion strains, locus YNL175C, strain NOP13, active compounds read low 1.01 | S. cerevisiae deletion strains, locus YNL183C, strain NPR1, active compounds read low 0.899 | S. cerevisiae deletion strains, locus YNL197C, strain WHI3, active compounds read low 1.01 | S. cerevisiae deletion strains, locus YNL209W, strain ssb2, active compounds read low 0.994 | S. cerevisiae deletion strains, locus YNL224C, strain SQS1, active compounds read low 1 | S. cerevisiae deletion strains, locus YNL233W, strain BNI4, active compounds read low 1.02 | S. cerevisiae deletion strains, locus YNL248C, strain rpa49, active compounds read low 0.957 | S. cerevisiae deletion strains, locus YNL250W, strain rad50, active compounds read low 1 | S. cerevisiae deletion strains, locus YNL271C, strain bni1, active compounds read low 0.993 | S. cerevisiae deletion strains, locus YNL298W, strain CLA4, active compounds read low 1.01 | S. cerevisiae deletion strains, locus YNL307C, strain MCK1, active compounds read low 0.99 | S. cerevisiae deletion strains, locus YNL322C, strain KRE1 (second series), active compounds read low 1 | S. cerevisiae deletion strains, locus YNL322C, strain KRE1, active compounds read low 1.01 and 1.02 | S. cerevisiae deletion strains, locus YNR049C, strain mso1, active compounds read low 0.996 | S. cerevisiae deletion strains, locus YNR052C, strain pop2, active compounds read low 0.981 | S. cerevisiae deletion strains, locus YOL006C, strain TOP1, active compounds read low 1.07 | S. cerevisiae deletion strains, locus YOL012C, strain htz1 1.59 | S. cerevisiae deletion strains, locus YOL147C, strain pex11, active compounds read low 1.01 | S. cerevisiae deletion strains, locus YOR001W, strain rrp6, active compounds read low 0.969 | S. cerevisiae deletion strains, locus YOR061W, strain CKA2, active compounds read low 1.01 | S. cerevisiae deletion strains, locus YOR069W, strain VPS5, active compounds read low 1.01 | S. cerevisiae deletion strains, locus YOR070C, strain gyp1, active compounds read low 0.997 | S. cerevisiae deletion strains, locus YOR080W, strain dia2, active compounds read low 1 | S. cerevisiae deletion strains, locus YOR083W, strain WHI5 (second series), active compounds read low 1.03 | S. cerevisiae deletion strains, locus YOR083W, strain WHI5, active compounds read low 0.968 | S. cerevisiae deletion strains, locus YOR106W, strain vam3, active compounds read low 0.977 | S. cerevisiae deletion strains, locus YOR136W, strain idh2, active compounds read low 1 | S. cerevisiae deletion strains, locus YOR144C, strain elg1, active compounds read low 1 | S. cerevisiae deletion strains, locus YOR184W, strain ser1, active compounds read low 0.996 | S. cerevisiae deletion strains, locus YOR231W, strain MKK1, active compounds read low 0.974 | S. cerevisiae deletion strains, locus YOR265W, strain rbl2, active compounds read low 1 | S. cerevisiae deletion strains, locus YOR270C, strain vph1, active compounds read low 0.997 | S. cerevisiae deletion strains, locus YOR290C, strain snf2, active compounds read low 0.957 | S. cerevisiae deletion strains, locus YOR316C, strain cot1, active compounds read low 0.994 | S. cerevisiae deletion strains, locus YPL051W, strain arl3, active compounds read low 0.978 | S. cerevisiae deletion strains, locus YPL055C, strain LGE1, active compounds read low 1.05 and 1.01 | S. cerevisiae deletion strains, locus YPL078C, strain atp4, active compounds read low 0.963 | S. cerevisiae deletion strains, locus YPL106C, strain sse1, active compounds read low 0.993 | S. cerevisiae deletion strains, locus YPL240C, strain hsp82, active compounds read low 0.979 | S. cerevisiae deletion strains, locus YPL241C, strain CIN2, active compounds read low 1.01 | S. cerevisiae deletion strains, locus YPL256C, strain CLN2, active compounds read low 0.975 | S. cerevisiae deletion strains, locus YPR119W, strain clb2, active compounds read low 0.997 | S. cerevisiae deletion strains, locus YPR141C, strain kar3, active compounds read low 1 | S. cerevisiae deletion strains, locus YPR163C, strain tif3, active compounds read low 1 | S. cerevisiae deletion strains, locus YPR167C, strain met16, active compounds read low 0.991 | S. cerevisiae deletion strains, strain wtn01, active compounds read low 1 | S. cerevisiae strains, strain wild type, active compounds read low 1.01
